Measured values from PMC11006913.
Substitutions are numbered along the chain they refer to.

Key:
Experiment in all cases: PBM; 200 nM protein, PBS
Details in all cases: dsDNA, one strand shown
[1] = molecular target: T1, VENTX (Homo sapiens, UniProt O95231 78-163, R121Q)
T1 sequence: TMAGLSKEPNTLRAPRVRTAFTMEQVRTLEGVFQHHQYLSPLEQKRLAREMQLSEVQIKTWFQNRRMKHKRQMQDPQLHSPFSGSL

[2] = molecular target: T2, VENTX (Homo sapiens, UniProt O95231 78-163)
T2 sequence: T1 sequence with Q44R

[3] = molecular target: HOXB9 (Homo sapiens, UniProt P17482 171-250, T197M)
HOXB9 (Homo sapiens, UniProt P17482 171-250, T197M), sequence (P17482 171-250 T197M): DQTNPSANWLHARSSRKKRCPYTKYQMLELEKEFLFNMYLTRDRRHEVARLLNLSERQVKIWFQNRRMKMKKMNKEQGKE

[4] = molecular target: T3, VENTX (Homo sapiens, UniProt O95231 78-163, Y115F)
T3 sequence: T1 sequence with Y38F, Q44R

[5] = molecular target: HOXB9 (Homo sapiens, UniProt P17482 171-250)
HOXB9 (Homo sapiens, UniProt P17482 171-250), sequence (P17482 171-250): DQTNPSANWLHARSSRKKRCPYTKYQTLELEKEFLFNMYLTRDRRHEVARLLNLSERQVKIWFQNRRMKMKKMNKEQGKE

[6] = molecular target: ALX3 (Homo sapiens, UniProt O95076 139-225, N203Q)
ALX3 (Homo sapiens, UniProt O95076 139-225, N203Q), sequence (O95076 139-225 N203Q): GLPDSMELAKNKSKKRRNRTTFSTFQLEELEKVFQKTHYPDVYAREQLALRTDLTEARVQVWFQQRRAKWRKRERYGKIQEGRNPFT

[7] = molecular target: ALX3 (Homo sapiens, UniProt O95076 139-225)
ALX3 (Homo sapiens, UniProt O95076 139-225), sequence (O95076 139-225): as the sequence (O95076 139-225 N203Q) above, with Q65N counted along it

[8] = molecular target: ALX3 (Homo sapiens, UniProt O95076 139-225, L168Q)
ALX3 (Homo sapiens, UniProt O95076 139-225, L168Q), sequence (O95076 139-225 L168Q): as the sequence (O95076 139-225 N203Q) above, with L30Q, Q65N counted along it

[9] = molecular target: HOXB9 (Homo sapiens, UniProt P17482 171-250, R186Q)
HOXB9 (Homo sapiens, UniProt P17482 171-250, R186Q), sequence (P17482 171-250 R186Q): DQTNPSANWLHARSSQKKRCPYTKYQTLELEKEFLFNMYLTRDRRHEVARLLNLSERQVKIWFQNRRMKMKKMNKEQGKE

[10] = molecular target: ALX3 (Homo sapiens, UniProt O95076 139-225, L168V)
ALX3 (Homo sapiens, UniProt O95076 139-225, L168V), sequence (O95076 139-225 L168V): as the sequence (O95076 139-225 N203Q) above, with L30V, Q65N counted along it

[11] = molecular target: ALX3 (Homo sapiens, UniProt O95076 139-225, N203S)
ALX3 (Homo sapiens, UniProt O95076 139-225, N203S), sequence (O95076 139-225 N203S): as the sequence (O95076 139-225 N203Q) above, with Q65S counted along it

[12] = molecular target: HOXC9 (Homo sapiens, UniProt P31274 178-260, K195R)
HOXC9 (Homo sapiens, UniProt P31274 178-260, K195R), sequence (P31274 178-260 K195R): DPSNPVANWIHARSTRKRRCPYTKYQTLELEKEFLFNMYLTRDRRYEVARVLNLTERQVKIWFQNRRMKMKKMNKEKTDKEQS

[13] = molecular target: HOXC9 (Homo sapiens, UniProt P31274 178-260)
HOXC9 (Homo sapiens, UniProt P31274 178-260), sequence (P31274 178-260): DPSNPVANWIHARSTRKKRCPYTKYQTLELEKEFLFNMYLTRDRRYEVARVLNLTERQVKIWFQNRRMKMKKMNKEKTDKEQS

[14] = molecular target: HOXD13 (Homo sapiens, UniProt P35453 263-343, T313R)
HOXD13 (Homo sapiens, UniProt P35453 263-343, T313R), sequence (P35453 263-343 T313R): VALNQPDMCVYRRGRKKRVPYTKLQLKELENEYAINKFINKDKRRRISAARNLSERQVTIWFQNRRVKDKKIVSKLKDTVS

[15] = molecular target: HOXC9 (Homo sapiens, UniProt P31274 178-260, R193K)
HOXC9 (Homo sapiens, UniProt P31274 178-260, R193K), sequence (P31274 178-260 R193K): as the sequence (P31274 178-260) above, with R16K counted along it

[16] = molecular target: HOXD13 (Homo sapiens, UniProt P35453 263-343)
HOXD13 (Homo sapiens, UniProt P35453 263-343), sequence (P35453 263-343): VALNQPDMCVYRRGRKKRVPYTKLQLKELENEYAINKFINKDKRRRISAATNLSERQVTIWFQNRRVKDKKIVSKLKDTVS

[17] = molecular target: HOXD13 (Homo sapiens, UniProt P35453 263-343, T313A)
HOXD13 (Homo sapiens, UniProt P35453 263-343, T313A), sequence (P35453 263-343 T313A): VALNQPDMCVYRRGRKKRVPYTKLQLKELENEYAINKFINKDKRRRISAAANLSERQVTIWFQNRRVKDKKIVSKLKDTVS

[18] = molecular target: HOXC9 (Homo sapiens, UniProt P31274 178-260, R222W)
HOXC9 (Homo sapiens, UniProt P31274 178-260, R222W), sequence (P31274 178-260 R222W): as the sequence (P31274 178-260) above, with R45W counted along it

[19] = molecular target: PITX2 (Homo sapiens, UniProt Q99697 72-157)
[20] = molecular target: T4, SIX6 (Homo sapiens, UniProt O95475 114-200, L167I)
T4 sequence: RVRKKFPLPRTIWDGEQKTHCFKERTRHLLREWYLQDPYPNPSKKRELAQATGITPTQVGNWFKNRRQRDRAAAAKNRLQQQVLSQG

[21] = molecular target: T5, SIX6 (Homo sapiens, UniProt O95475 114-200, L143V)
T5 sequence: T4 sequence with L30V, I54L

[22] = molecular target: T6, SIX6 (Homo sapiens, UniProt O95475 114-200, H141N)
T6 sequence: T4 sequence with H28N, I54L

[23] = molecular target: T7, SIX6 (Homo sapiens, UniProt O95475 114-200, T165P)
T7 sequence: T4 sequence with T52P, I54L

[24] = molecular target: T8, SIX6 (Homo sapiens, UniProt O95475 114-200, L167M)
T8 sequence: T4 sequence with I54M

[25] = molecular target: T9, SIX6 (Homo sapiens, UniProt O95475 114-200, L143M)
T9 sequence: T4 sequence with L30M, I54L

[26] = molecular target: T10, SIX6 (Homo sapiens, UniProt O95475 114-200, L143I)
T10 sequence: T4 sequence with L30I, I54L

[27] = molecular target: T11, SIX6 (Homo sapiens, UniProt O95475 114-200, T165G)
T11 sequence: T4 sequence with T52G, I54L

[28] = molecular target: T12, SIX6 (Homo sapiens, UniProt O95475 114-200, T139Q)
T12 sequence: T4 sequence with T26Q, I54L

[29] = molecular target: MSX2 (Homo sapiens, UniProt P35548 130-214, R199I)
MSX2 (Homo sapiens, UniProt P35548 130-214, R199I), sequence (P35548 130-214 R199I): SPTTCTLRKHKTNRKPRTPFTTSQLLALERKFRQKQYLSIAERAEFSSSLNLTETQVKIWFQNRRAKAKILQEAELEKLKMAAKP

[30] = molecular target: T13, SIX6 (Homo sapiens, UniProt O95475 114-200, T165A)
T13 sequence: T4 sequence with T52A, I54L

[31] = molecular target: MSX2 (Homo sapiens, UniProt P35548 130-214)
MSX2 (Homo sapiens, UniProt P35548 130-214), sequence (P35548 130-214): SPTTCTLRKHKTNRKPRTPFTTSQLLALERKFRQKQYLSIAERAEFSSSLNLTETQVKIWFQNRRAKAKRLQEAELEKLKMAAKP

[32] = molecular target: T14, SIX6 (Homo sapiens, UniProt O95475 114-200, L167V)
T14 sequence: T4 sequence with I54V

[33] = molecular target: T15, SIX6 (Homo sapiens, UniProt O95475 114-200)
T15 sequence: T4 sequence with I54L

[34] = molecular target: T16, SIX6 (Homo sapiens, UniProt O95475 114-200, T165I)
T16 sequence: T4 sequence with T52I, I54L

[35] = molecular target: MSX2 (Homo sapiens, UniProt P35548 130-214, F161Y)
MSX2 (Homo sapiens, UniProt P35548 130-214, F161Y), sequence (P35548 130-214 F161Y): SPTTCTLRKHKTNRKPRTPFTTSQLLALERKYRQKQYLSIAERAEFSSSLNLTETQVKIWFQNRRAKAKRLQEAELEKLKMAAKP

For AATAACAC, the binding signal [1] was 9.57 upbm affinity estimate (log intensity, higher = more binding, comparable within an allelic series) and the binding signal [2] was 9.93 upbm affinity estimate (log intensity, higher = more binding, comparable within an allelic series).

In the case of GACCCAGC, the binding signal [1] is reported as 8.18 upbm affinity estimate (log intensity, higher = more binding, comparable within an allelic series), the binding signal [3] is reported as 8.5 upbm affinity estimate (log intensity, higher = more binding, comparable within an allelic series) and the binding signal [2] is reported as 8.16 upbm affinity estimate (log intensity, higher = more binding, comparable within an allelic series). The binding signal [4] was 8.12 upbm affinity estimate (log intensity, higher = more binding, comparable within an allelic series), the binding signal [5] was 8.47 upbm affinity estimate (log intensity, higher = more binding, comparable within an allelic series) and the binding signal [6] was 7.75 upbm affinity estimate (log intensity, higher = more binding, comparable within an allelic series). For the same sequence, the binding signal [7] was 7.56 upbm affinity estimate (log intensity, higher = more binding, comparable within an allelic series), the binding signal [8] was 7.85 upbm affinity estimate (log intensity, higher = more binding, comparable within an allelic series) and the binding signal [9] was 8.49 upbm affinity estimate (log intensity, higher = more binding, comparable within an allelic series). For the same sequence, the binding signal [10] was 7.79 upbm affinity estimate (log intensity, higher = more binding, comparable within an allelic series) and the binding signal [11] was 7.8 upbm affinity estimate (log intensity, higher = more binding, comparable within an allelic series).

CCCCTCCC was tested, and the binding signal [1] was 8.02 upbm affinity estimate (log intensity, higher = more binding, comparable within an allelic series), the binding signal [12] was 9.65 upbm affinity estimate (log intensity, higher = more binding, comparable within an allelic series) and the binding signal [2] was 7.87 upbm affinity estimate (log intensity, higher = more binding, comparable within an allelic series). The binding signal [4] was 8.02 upbm affinity estimate (log intensity, higher = more binding, comparable within an allelic series), the binding signal [13] was 9.76 upbm affinity estimate (log intensity, higher = more binding, comparable within an allelic series) and the binding signal [14] was 9.44 upbm affinity estimate (log intensity, higher = more binding, comparable within an allelic series). The binding signal [15] was 9.62 upbm affinity estimate (log intensity, higher = more binding, comparable within an allelic series), the binding signal [16] was 9.54 upbm affinity estimate (log intensity, higher = more binding, comparable within an allelic series) and the binding signal [17] was 9.62 upbm affinity estimate (log intensity, higher = more binding, comparable within an allelic series). For the same sequence, the binding signal [18] was 9.53 upbm affinity estimate (log intensity, higher = more binding, comparable within an allelic series).

With TAATGTGA the binding signal [1] was 10.5 upbm affinity estimate (log intensity, higher = more binding, comparable within an allelic series).

In the case of CGGGCACG, the binding signal [1] is reported as 7.97 upbm affinity estimate (log intensity, higher = more binding, comparable within an allelic series), the binding signal [12] is reported as 9.61 upbm affinity estimate (log intensity, higher = more binding, comparable within an allelic series) and the binding signal [2] is reported as 7.98 upbm affinity estimate (log intensity, higher = more binding, comparable within an allelic series). For the same sequence, the binding signal [4] was 8.07 upbm affinity estimate (log intensity, higher = more binding, comparable within an allelic series), the binding signal [13] was 9.57 upbm affinity estimate (log intensity, higher = more binding, comparable within an allelic series) and the binding signal [19] was 8.22 upbm affinity estimate (log intensity, higher = more binding, comparable within an allelic series). The binding signal [15] was 9.49 upbm affinity estimate (log intensity, higher = more binding, comparable within an allelic series) and the binding signal [18] was 9.66 upbm affinity estimate (log intensity, higher = more binding, comparable within an allelic series).

With GGCACCAC the binding signal [1] was 8.11 upbm affinity estimate (log intensity, higher = more binding, comparable within an allelic series), the binding signal [12] was 9.65 upbm affinity estimate (log intensity, higher = more binding, comparable within an allelic series) and the binding signal [2] was 8.1 upbm affinity estimate (log intensity, higher = more binding, comparable within an allelic series). The binding signal [4] was 8.09 upbm affinity estimate (log intensity, higher = more binding, comparable within an allelic series), the binding signal [13] was 9.66 upbm affinity estimate (log intensity, higher = more binding, comparable within an allelic series) and the binding signal [15] was 9.65 upbm affinity estimate (log intensity, higher = more binding, comparable within an allelic series). For the same sequence, the binding signal [18] was 9.76 upbm affinity estimate (log intensity, higher = more binding, comparable within an allelic series).

With CTAATGGA the binding signal [1] was 11.7 upbm affinity estimate (log intensity, higher = more binding, comparable within an allelic series).

In the case of GCGCGCCC, the binding signal [1] is reported as 8.19 upbm affinity estimate (log intensity, higher = more binding, comparable within an allelic series), the binding signal [3] is reported as 8.46 upbm affinity estimate (log intensity, higher = more binding, comparable within an allelic series) and the binding signal [20] is reported as 8.73 upbm affinity estimate (log intensity, higher = more binding, comparable within an allelic series). For the same sequence, the binding signal [2] was 8.26 upbm affinity estimate (log intensity, higher = more binding, comparable within an allelic series), the binding signal [21] was 8.71 upbm affinity estimate (log intensity, higher = more binding, comparable within an allelic series) and the binding signal [22] was 8.79 upbm affinity estimate (log intensity, higher = more binding, comparable within an allelic series). For the same sequence, the binding signal [23] was 8.94 upbm affinity estimate (log intensity, higher = more binding, comparable within an allelic series), the binding signal [4] was 8.22 upbm affinity estimate (log intensity, higher = more binding, comparable within an allelic series) and the binding signal [24] was 8.76 upbm affinity estimate (log intensity, higher = more binding, comparable within an allelic series). For the same sequence, the binding signal [25] was 8.75 upbm affinity estimate (log intensity, higher = more binding, comparable within an allelic series), the binding signal [26] was 8.78 upbm affinity estimate (log intensity, higher = more binding, comparable within an allelic series) and the binding signal [27] was 8.82 upbm affinity estimate (log intensity, higher = more binding, comparable within an allelic series). For the same sequence, the binding signal [5] was 8.66 upbm affinity estimate (log intensity, higher = more binding, comparable within an allelic series), the binding signal [28] was 8.77 upbm affinity estimate (log intensity, higher = more binding, comparable within an allelic series) and the binding signal [29] was 9.61 upbm affinity estimate (log intensity, higher = more binding, comparable within an allelic series). The binding signal [30] was 8.75 upbm affinity estimate (log intensity, higher = more binding, comparable within an allelic series), the binding signal [31] was 9.64 upbm affinity estimate (log intensity, higher = more binding, comparable within an allelic series) and the binding signal [32] was 8.91 upbm affinity estimate (log intensity, higher = more binding, comparable within an allelic series). For the same sequence, the binding signal [33] was 8.8 upbm affinity estimate (log intensity, higher = more binding, comparable within an allelic series), the binding signal [34] was 8.71 upbm affinity estimate (log intensity, higher = more binding, comparable within an allelic series) and the binding signal [9] was 8.61 upbm affinity estimate (log intensity, higher = more binding, comparable within an allelic series). The binding signal [35] was 9.62 upbm affinity estimate (log intensity, higher = more binding, comparable within an allelic series).
